Source: PubChem BioAssay (National Center for Advancing Translational Sciences (NCATS))
3T3 cytotox – Cytotoxic Profiling in NIH 3T3 Cell Line of Diverse Libraries Using Quantitative High-Throughput Screening | 94,000 compounds, 4.3% hits | NIH 3T3 viability, CellTiter-Glo ATP luminescence, 48-72 h | Potency, µM (top dose mostly 96.7 µM), hits mostly inhibitors; also: nearly all actives have a fitted effect of over 55% in size
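Luminescent ATP readout (CellTiter-Glo, 10 min RT) after 48 or 72 hr compound exposure of NIH 3T3 cells seeded at 400 cells/well in 1536-well format; quantitative HTS.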
hNpr1 antagonist – Natriuretic polypeptide receptor (hNpr1) antagonism - Primary qHTS | Atrial natriuretic peptide receptor 1 (Homo sapiens), P16066 | HEK293 hNpr1 GloSensor cGMP, ANP-stimulated luminescence | Potency, µM (titrated, usually from 46.3 µM), most hits filed as inhibitors | 76,000 compounds, 1.6% hits | AID 1347048, 2019; calls by dose curve; also: nearly all actives have a fitted effect of over 60% in size
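Compound pre-incubated 30 min at room temperature on GloSensor-loaded HEK293 cells stably carrying hNpr1 and the pGS-40F cGMP biosensor. Stimulation uses hNppA at 0.1 nM final; luminescence is taken at baseline and 20 min post-agonist.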
FLuc inh – Firefly luciferase inhibition profiling of diverse chemical library using quantitative high-throughput screening; Luciferin 4-monooxygenase (Photinus pyralis), P08659; purified P. pyralis luciferase, luminescence, biochemical; Potency, µM (series often up to 115 µM), actives largely listed as inhibitors; 76,000 compounds, 2.5% hits; also: nearly all actives have a fitted effect of over 65% in size
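FLuc 10nM, D-luciferin 10uM, ATP 10uM, Mg acetate 10mM, Tris acetate pH 7.5, Tween/BSA; cpd qHTS; enzyme added last; CCD luminescence.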
HEK293 tox – Cytotoxic Profiling in HEK 293 Cell Line of Diverse Libraries Using Quantitative High-Throughput Screening. HEK 293 viability, ATP luminescence (CellTiter-Glo), 48-72 h. 94,000 compounds, 6.6% hits. Potency, µM (series often up to 115 µM), hits mostly inhibitors. AID 1345083, 2018; also: nearly all actives have a fitted effect of over 60% in size
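Cells seeded first (HEK 293, 250 cells/well), then compound added by pintool. Incubation ran 48 or 72 hr at 37 degree Celsius. CellTiter-Glo was added and luminescence imaged after 10 min at room temperature.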
Hits are given with their value; i = inactive; ? = inconclusive; nt = no result given. In the library only some 11% were active in any assay of this set; here they are far more common. Unless noted, calls follow the shape of the dose curve; as a rule, active = well fitted curve in the direction sought with a large enough effect; inconclusive = small, poorly fitted or top-dose-only effect, or another doubt; inactive = no such curve, though single readings can be large; an effect the other way counts as inactive or inconclusive.

SMILES	3T3 cytotox	hNpr1 antagonist	FLuc inh	HEK293 tox
CCC[C@@H]1CN(c2nc(SC)ncc2C(=O)OCC)C[C@H]1N(C)C	i	i	i	i
COCCCn1c(=O)c(C(=O)NCc2ccccc2Cl)nc2cccnc21	i	nt	nt	i
COCc1ccccc1-c1nccc2c(=O)cc(-c3cnn(C)c3)oc12	?	i	i	i
Cc1ccccc1-c1[nH]nc2ncc(-c3ccccc3F)nc12	?	i	i	50µM
COCc1ccc2c(c1)c(OC(C)(C)C(=O)N1CC(O)C1)nn2Cc1cccnc1	79µM	i	i	i
COCCN1C(=O)c2ccccc2C(C(=O)Nc2ccccc2O)C12CCCCC2 (configuration not stated)	i	i	i	i
CN1CC(=O)N(C2CCNCC2)Cc2c(NCC3CCCCCC3)ncnc21	?	nt	nt	i
N#Cc1ccc(-c2c(-c3ccccc3)ncn2CCNc2cccnc2)cc1	i	i	i	i
CC(=O)N1CCO[C@@H](COc2ccccn2)[C@@H]1c1ccccc1	i	nt	nt	i
COc1ccc(CN2C(=O)[C@@H]3C[C@@H](CN3CC3CC3)Oc3ccccc32)cc1	79µM	i	i	?
Cn1nccc1C(=O)N1CCC(Oc2ccc(-c3noc(-c4ccccc4)n3)cc2)C1 (configuration not stated)	?	nt	nt	22µM
O=C(c1cccc(Cl)c1)N1CCC(C(=O)N2CCC(N3CCOC3=O)CC2)CC1	i	nt	nt	i
COc1cccc(S(=O)(=O)N2CCC3(CC2)C(OC)CN3c2cccc(F)c2)c1 (configuration not stated)	i	i	i	i
CC(C)CNC(=O)c1nc2sccn2c1-c1cccnc1	i	nt	nt	i
COc1cc2c(cc1OC)C(C[C@H]1CN(S(=O)(=O)c3ccc(Cl)cc3)CC[C@H]1CC(=O)O)=NCC2	i	i	i	i
O=C(c1ccc(C2CCCNC2)cc1)N1CCC(Oc2cccc(F)c2)CC1 (configuration not stated)	40µM	i	i	28µM
O=C(NC[C@H]1Cn2c(-c3ccc4c(c3)OCO4)cnc2CO1)Nc1ccccc1	?	i	?	?
O=C(CC1=C2CCCCC2N(Cc2ccccc2)C1=O)NCCN1CCCC1 (configuration not stated)	i	nt	nt	i
COc1ccc(C(=O)N2CCOCC3(CN(Cc4cc(F)ccc4F)C3)C2)cc1OC	?	i	i	112µM
O=C(NCCCc1ccccc1F)[C@H]1CCC[C@@H](O)C1	i	i	i	i
CCC1Oc2ccc(NC(=O)Cc3ccc(F)cc3)cc2CN(Cc2ccccc2F)C1=O (configuration not stated)	?	i	i	45µM
c1ccc(CN2CC[C@H](c3nnc(-c4ccco4)o3)C2)nc1	i	i	?	i
COc1ccccc1CC(=O)Nc1ccc2ncnc(N3CCCC3)c2c1	i	i	i	?
CC(C)CN1CCN(C(=O)CCC[C@@H]2[C@H]3CCCN4CCC[C@@H](CN2Cc2cccnc2)[C@@H]34)CC1	i	i	i	i
CN(C)c1nc2c(c(=O)[nH]1)CCN(Cc1cccc(OC(F)(F)F)c1)CC2	i	i	i	i
SMILES	3T3 cytotox	hNpr1 antagonist	FLuc inh	HEK293 tox
CC1(COCC2CC2)COc2ccc(C(=O)Nc3ccc(Cl)cc3)cc2N1 (configuration not stated)	35.5µM	?	i	28.2µM
O=C(NCc1cccc(Cl)c1)c1nc2cccnc2n(CCc2ccccc2)c1=O	?	nt	nt	35.5µM
Cc1ccc(C(=O)Nc2cccc(-c3nnc4n3CCCC4)c2)cc1	i	i	?	i
COc1cc(C)c(-c2nc(CN3CCCC(CN)C3)c(C)o2)cc1C (configuration not stated)	25µM	i	i	32µM
COc1cccc(-c2cn3c(n2)N(C(=O)c2cccs2)CCC3)c1	i	i	35µM	?
O=C(C1CCC1)N1CCCC(n2cc(-c3nc(-c4ccccc4)no3)nn2)C1 (configuration not stated)	?	?	40µM	?
O=C(C[C@@H]1CCNC[C@@H]1Cc1cc(COc2ccccc2)on1)NC1CCCCC1	63.1µM	i	i	100µM
CCN1CCN(CC(O)COc2cccc(CNC3(c4ccccc4)CC3)c2)CC1 (configuration not stated)	?	i	i	32µM
O=C(N[C@@H]1CN(Cc2ccccc2)C[C@H]1CO)c1ccnnc1	i	i	i	i
O=C(NCc1cccs1)c1cc(-c2ccccc2)c2nncn2n1	i	nt	nt	?
COC(=O)[C@@H]1Cc2c([nH]c3ccccc23)[C@H]2C[C@@H](NCCN3CCOCC3)C[C@@H](c3ccc(F)c(F)c3)N21	28µM	i	i	?
COc1ccc(-c2cc(C[C@H]3CNCC[C@H]3CC(=O)NCc3ccccc3)no2)cc1	112µM	i	i	89.1µM
Cn1cccc1CN1CCCC(C(=O)NCc2ccccc2)CCNC(=O)CC1 (configuration not stated)	?	i	i	79µM
COCCOC1CCN(C(=O)c2ccsc2)C1 (configuration not stated)	i	nt	nt	i
NCc1ccc(-c2cccc(C(F)(F)F)c2)cc1	32µM	nt	nt	32µM
CC(=O)Nc1ccc(-c2ccc(=O)n3c2[C@@H]2C[C@@H](CN(S(=O)(=O)c4ccc(Cl)cc4)C2)C3)cc1	i	i	i	14µM
CC(C)CNC(=O)Cc1c[nH]c2ncc(-c3cnn(C)c3)cc12	44.7µM	i	i	i
COc1ccccc1CN1CCC2(CC1)OC(=O)N(Cc1ccccc1)C2(C)c1ccccc1 (configuration not stated)	?	i	i	50.1µM
Cc1csc(Nc2ccc3c(n2)CN(Cc2ccc(F)cc2)C(=O)CO3)n1	?	?	i	8.9µM
CCOC(=O)[C@H]1[C@@H](O)C(=O)N(C(C)C)C12CCN(C(=O)c1csc(-c3cccs3)n1)CC2	?	nt	nt	i
O=C(C1CCCN1C(=O)c1cccc(-c2ccccn2)c1)N1CCN(c2ncccn2)CC1 (configuration not stated)	i	nt	nt	i
O=C(C1CCCO1)N1CCc2c(n(Cc3ccccc3)n(-c3ccccc3)c2=O)C1 (configuration not stated)	31.6µM	i	i	i
COc1ccc(-c2cc(-c3cccnc3)c3cncn3c2)cc1OC	35µM	i	i	?
CC(=O)N1CCC(N[C@H]2CC(C)(C)[C@@H]3C[C@@](C)(O)CC[C@]23CCC(=O)NCCN2CCOCC2)CC1	i	i	i	i
c1ccc(-c2ccccc2Nc2cnc3ccc(N4CCOCC4)nn23)cc1	?	i	i	89.1µM
